Shown are actives, neighbours in structure and some others; about 7.2% of the full set was active somewhere.
HEK cytotox = HEK 293 cell cytotoxicity; actives 6.6% (n = 94,000); HEK 293 viability, ATP luminescence (CellTiter-Glo), 48-72 h; Potency, µM (highest dose often 115 µM), for inactives: top-dose activity change, negative = cytotoxicity, actives largely listed as inhibitors; further: nearly all actives have a fitted effect of over 60% in size
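qHTS cytotoxicity; HEK 293, 250 cells/well; compound pinned; 48 or 72 hr, 37 degree Celsius, 5% CO2, 95% humidity; CellTiter-Glo, 10 min RT; luminescence (ATP).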
HEK293 viab = counter-screen for SNCA expression inhibitors: cell viability; HEK-293-SNCA-luc viability, GF-AFC fluorescence, 24 h; Potency, µM (highest dose often 57.1 µM), inactives show at the highest dose activity change, negative = cytotoxicity, most hits filed as cytotoxic; actives 0.12% (n = 150,000);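 further: 0% = DMSO-treated cells and -100% = medium-only wells without cells; nearly all actives have a fitted effect of over 30% in size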
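Cytotoxicity counterscreen: after 24 h compound treatment of genome-edited SNCA-luciferase HEK-293 cells, live-cell protease substrate GF-AFC read by fluorescence after 30 min; activity scaled between DMSO (0%) and medium-only (-100%), curves Hill-fitted.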
NIH3T3 tox = NIH 3T3 cell cytotoxicity; NIH 3T3 viability, CellTiter-Glo ATP luminescence, 48-72 h; Potency, µM (highest dose often 96.7 µM), without a hit: at the top dose activity change, negative = cytotoxicity, usual class: inhibitors; actives 4.3% (n = 94,000); AID 1345082; further: nearly all actives have a fitted effect of over 55% in size
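Luminescent ATP readout (CellTiter-Glo, 10 min RT) after 48 or 72 hr compound exposure of NIH 3T3 cells seeded at 400 cells/well in 1536-well format; quantitative HTS.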
Luciferase inh = Photinus pyralis luciferase inhibition | purified P. pyralis luciferase, luminescence, biochemical | AID 1347043 | Potency, µM (series often up to 115 µM), actives largely listed as inhibitors | actives 2.5% (n = 76,000); further: nearly all actives have a fitted effect of over 65% in size
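Biochemical qHTS: compound (6-point titration) added to 10uM D-luciferin plus 10uM ATP in Tris acetate pH 7.5 buffer with Mg, Tween-20 and BSA, then purified enzyme at 10nM; light output imaged.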
hNpr1 antagonist = antagonists of human natriuretic peptide receptor Npr1; P16066; HEK293 hNpr1 GloSensor cGMP, ANP-stimulated luminescence; Potency, µM (series often up to 46.3 µM), for the others: at the highest dose activity change, negative = inhibition, usual class: inhibitors; actives 1.6% (n = 76,000); AID 1347048; calls by dose curve; further: nearly all actives have a fitted effect of over 60% in size
Target sequence (P16066 whole entry, looked up): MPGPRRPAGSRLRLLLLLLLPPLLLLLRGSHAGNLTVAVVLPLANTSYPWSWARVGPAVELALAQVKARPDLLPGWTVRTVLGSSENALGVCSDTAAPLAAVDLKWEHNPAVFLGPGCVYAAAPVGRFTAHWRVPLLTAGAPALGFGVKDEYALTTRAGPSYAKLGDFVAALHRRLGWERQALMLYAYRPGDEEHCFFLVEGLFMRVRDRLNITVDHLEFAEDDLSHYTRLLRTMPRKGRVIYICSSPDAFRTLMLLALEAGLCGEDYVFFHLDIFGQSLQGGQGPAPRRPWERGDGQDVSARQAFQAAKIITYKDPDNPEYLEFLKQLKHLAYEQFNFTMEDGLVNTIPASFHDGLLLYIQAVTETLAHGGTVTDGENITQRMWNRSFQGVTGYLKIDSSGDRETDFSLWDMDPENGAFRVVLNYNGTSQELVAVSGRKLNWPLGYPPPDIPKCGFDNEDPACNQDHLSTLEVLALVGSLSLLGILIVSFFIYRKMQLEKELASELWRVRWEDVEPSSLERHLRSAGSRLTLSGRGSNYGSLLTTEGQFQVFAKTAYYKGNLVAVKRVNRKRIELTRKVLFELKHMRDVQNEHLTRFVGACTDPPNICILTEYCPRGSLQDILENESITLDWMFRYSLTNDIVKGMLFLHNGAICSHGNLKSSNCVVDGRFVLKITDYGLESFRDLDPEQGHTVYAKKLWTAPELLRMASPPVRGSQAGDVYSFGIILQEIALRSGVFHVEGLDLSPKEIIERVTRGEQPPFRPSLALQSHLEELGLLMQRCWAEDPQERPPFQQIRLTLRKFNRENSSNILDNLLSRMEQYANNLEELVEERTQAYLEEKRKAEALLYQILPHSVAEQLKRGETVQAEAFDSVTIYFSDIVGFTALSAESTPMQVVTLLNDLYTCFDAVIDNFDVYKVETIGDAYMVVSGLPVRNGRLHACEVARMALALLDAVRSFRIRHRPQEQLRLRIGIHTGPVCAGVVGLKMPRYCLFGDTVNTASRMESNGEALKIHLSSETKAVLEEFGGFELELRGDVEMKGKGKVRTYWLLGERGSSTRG
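Compound pre-incubated 30 min at room temperature on GloSensor-loaded HEK293 cells stably carrying hNpr1 and the pGS-40F cGMP biosensor. Stimulation uses hNppA at 0.1 nM final; luminescence is taken at baseline and 20 min post-agonist.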
SNCA expr inhib = inhibitors of alpha-synuclein (SNCA) gene expression. HEK-293 SNCA-luciferase knock-in, luminescence, 24 h. Potency, µM (highest dose often 57.2 µM), inactives show at the top dose activity change, negative = inhibition, actives largely listed as inhibitors. actives 0.17% (n = 140,000);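 further: plate controls were DMSO cells for no effect and cell-free wells for full effect; nearly all actives have a fitted effect of over 45% in size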
* marks the source's active call; other numbers are inactive results; [ ] = another dose, or the depositor's remark. Unless noted, the call rests on the fitted dose curve; in most records, active means well fitted curve in the direction sought with a large enough effect; inconclusive means small, poorly fitted or top-dose-only effect, or another doubt; inactive means no such curve, though single readings can be large; an effect the other way counts as inactive or inconclusive. Unless noted, on the % scale 0 is the no-effect control and ±100 the full control effect; potency means the concentration at half of the fitted maximal effect.

`O=C(c1ccccc1F)N1CCN(C(=O)c2nc3cccnc3n(Cc3ccccc3)c2=O)CC1` gave HEK cytotox 4%, HEK293 viab 1%, NIH3T3 tox -12% and SNCA expr inhib -3%.
O=C(C1CCCN([S+](=O)([O-])c2cccc(C(F)(F)F)c2)C1)N1CCCC(c2nc3ccncc3[nH]2)C1 (stereo unspecified) was read as HEK cytotox 45µM*, HEK293 viab -24%, NIH3T3 tox inconclusive and SNCA expr inhib inconclusive.
`COCCC(=O)N1CC(c2nnc(-c3ccc(C)cc3)o2)C2(CCOCC2)C1` (stereo unspecified) gave HEK cytotox -15%, HEK293 viab 4%, NIH3T3 tox -6%, Luciferase inh inactive, hNpr1 antagonist 3% and SNCA expr inhib 18%.
Fc1ccc(-c2cnc([C@@H]3COCCN3Cc3ccccc3F)[nH]2)c(F)c1 was read as HEK cytotox 100µM*, HEK293 viab 2%[87.6 µM], NIH3T3 tox inconclusive, Luciferase inh inactive, hNpr1 antagonist -30%[70.6 µM] and SNCA expr inhib inconclusive.
`Cc1ccc(N2CC(c3noc(-c4cccc(N(C)C)c4)n3)CC2=O)cc1` (stereo unspecified) gave HEK cytotox -17%, HEK293 viab inconclusive, NIH3T3 tox inactive, Luciferase inh inactive, hNpr1 antagonist -13% and SNCA expr inhib 3%.
Screening COc1ccc(C(=O)NC[C@@H]2CC[C@H]3C[C@@H]2C3(C)C)cc1 returned HEK cytotox 100µM*, HEK293 viab -12%[87.6 µM], NIH3T3 tox inconclusive, Luciferase inh inactive, hNpr1 antagonist inconclusive and SNCA expr inhib 10%[87.6 µM].
Screening O=C(O)CC1CCOCC1 returned HEK cytotox -2%, HEK293 viab 6%[12.5 µM], NIH3T3 tox -18%, Luciferase inh inactive, hNpr1 antagonist 3% and SNCA expr inhib 23%.
For CN(C)c1cc(=O)c2ccnc(-c3ccc(N4CCOCC4)cc3)c2o1 the results were HEK cytotox inactive, HEK293 viab -13%[87.6 µM], NIH3T3 tox inconclusive, Luciferase inh 45µM*, hNpr1 antagonist -1%[70.6 µM] and SNCA expr inhib 9%[87.6 µM].
`COc1ccc(-c2noc([C@@H]3C[C@H](NC(=O)c4ccc(F)cc4)CN3C)n2)cc1` gave HEK cytotox inconclusive, HEK293 viab -19%[87.6 µM], NIH3T3 tox inconclusive, Luciferase inh inactive, hNpr1 antagonist -7%[70.6 µM] and SNCA expr inhib 17%[87.6 µM].
`COCCN1CCN(C(=O)[C@@H]2Cc3cn(Cc4cc(C)on4)c4cccc(c34)[C@H](CC(C)C)N2)CC1` gave HEK cytotox -29%, HEK293 viab -1%, NIH3T3 tox inconclusive, Luciferase inh inactive, hNpr1 antagonist -1% and SNCA expr inhib -8%.
`COc1cccc(-c2nnnn2[C@H]2CO[C@H]3[C@@H]2OC[C@@H]3NC(=S)Nc2ccc(F)cc2)c1` gave HEK cytotox inconclusive, HEK293 viab 2%, NIH3T3 tox inconclusive, Luciferase inh inactive, hNpr1 antagonist -9% and SNCA expr inhib -8%.
For CC(C)CN1C(=O)COC[C@@H]1[C@H](O)c1ccc(NC(=O)c2ccc3c(c2)OCO3)cc1 the results were HEK cytotox -22%[172 µM], HEK293 viab 1%[87.6 µM], NIH3T3 tox -12%[138 µM], Luciferase inh 63µM*, hNpr1 antagonist -1%[70.6 µM] and SNCA expr inhib 9%[87.6 µM].
Screening Cc1cn2c(=O)cc(COC(=O)c3ccc(NC(=O)COc4ccccc4F)cc3)nc2s1 returned HEK293 viab 3% and SNCA expr inhib -2%.
Screening COc1ccc(-c2nc(C3CC3)nc3c2CN([S+](=O)([O-])c2ccccc2)CC3)cc1 returned HEK cytotox 2%, HEK293 viab -19%, NIH3T3 tox 18µM* and SNCA expr inhib inconclusive.
Screening COc1ccccc1CNC(=O)[C@@H]1Cc2c[nH]c3cccc(c23)[C@H](CC(C)C)N1 returned HEK cytotox 35µM*, HEK293 viab inconclusive, NIH3T3 tox 28µM*, Luciferase inh inactive, hNpr1 antagonist -20%[70.6 µM] and SNCA expr inhib inconclusive.
`CNC(=O)c1cccc(-c2cnc3[nH]cc(CC(=O)NCc4cccs4)c3c2)c1` gave HEK cytotox inconclusive, HEK293 viab inconclusive, NIH3T3 tox 89µM*, Luciferase inh inactive, hNpr1 antagonist -14%[70.6 µM] and SNCA expr inhib 39%[87.6 µM].
For CN1CCCC2(C1)CN(Cc1cccnc1)c1ccc(C(=O)Nc3ccc(F)cc3)cc12 (stereo unspecified) the results were HEK cytotox inconclusive, HEK293 viab 0%[87.6 µM], NIH3T3 tox inconclusive, Luciferase inh inactive, hNpr1 antagonist 3%[70.6 µM] and SNCA expr inhib 0%[87.6 µM].
Screening CCOC(=O)C1CCCCC(=O)N1 (stereo unspecified) returned HEK cytotox -4%, HEK293 viab 0%, NIH3T3 tox -6%, Luciferase inh inactive, hNpr1 antagonist 0% and SNCA expr inhib -7%.
`C#CCNC(=O)[C@@H]1Cc2cn(Cc3nccn3C)c3cccc(c23)[C@H](CC(C)C)N1` gave HEK cytotox inconclusive, HEK293 viab -11%[87.6 µM], NIH3T3 tox inconclusive, Luciferase inh inactive, hNpr1 antagonist 2%[70.6 µM] and SNCA expr inhib inconclusive.
For COc1ccc(Nc2ccnc(N3CCCC3C(=O)NCC(F)F)n2)cc1 (stereo unspecified) the results were HEK cytotox -24%, HEK293 viab -10%[12.5 µM], NIH3T3 tox -29% and SNCA expr inhib -11%.
COC(=O)NC1CCN(Cc2cccc(-c3ccc(SC)cc3)c2)CC1 was read as HEK cytotox inconclusive and NIH3T3 tox 32µM*.
For CS(=O)(=O)N1CCCC(C(=O)N2CCC(c3ccccc3)CC2)C1 (stereo unspecified) the results were HEK cytotox 2%, HEK293 viab 1%, NIH3T3 tox -15% and SNCA expr inhib 27%.
CC(C)(Oc1nn(Cc2cccc(Cl)c2)c2ccccc12)C(=O)NCCN1CCOCC1 was read as HEK cytotox 50µM*, HEK293 viab -11%, NIH3T3 tox inconclusive, Luciferase inh inactive, hNpr1 antagonist -21% and SNCA expr inhib inconclusive.
